Screens as filed in PubChem.
Only some compounds are listed: those with a hit (about 11% of all), similar ones and a draw of the others.
HP1b binding inh: inhibitors of HP1-beta chromodomain binding to methylated histone tails | AlphaScreen HP1-beta / biotin-H3K9me3 peptide binding | Potency, µM (highest dose often 114 µM), inactives show top-dose activity change, negative = inhibition, actives largely listed as inhibitors | hit rate 0.56% among 390,000 | AID 540317; note: potency is the fitted concentration of half-maximal effect; nearly all actives have a fitted effect of over 70% in size
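HP1-beta protein (50 nM final) preincubated 30 min at room temperature with biotinylated H3(1-18)K9me3 peptide (50 nM) in PBS pH 7.4, 0.01% Tween-20, then compound added for 30 min. AlphaScreen streptavidin donor/nickel chelate acceptor beads (10 ug/mL final), 30 min dark, luminescence read.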
PI5P4Ka inh: inhibitors of human PI5P4K alpha. P48426. PI5P4Kalpha enzyme, ADP-Glo luminescence, 60 min; active compounds read low. max response, %. hit rate 1.2% among 330,000; active = max response of -50% or lower; inconclusive = between -30% and -50%; inactive = -30% or higher; note: value at the top dose of about 77 µM; % is set by controls: 0 for no effect and ±100 for the full control effect
Target sequence (P48426 whole entry, looked up): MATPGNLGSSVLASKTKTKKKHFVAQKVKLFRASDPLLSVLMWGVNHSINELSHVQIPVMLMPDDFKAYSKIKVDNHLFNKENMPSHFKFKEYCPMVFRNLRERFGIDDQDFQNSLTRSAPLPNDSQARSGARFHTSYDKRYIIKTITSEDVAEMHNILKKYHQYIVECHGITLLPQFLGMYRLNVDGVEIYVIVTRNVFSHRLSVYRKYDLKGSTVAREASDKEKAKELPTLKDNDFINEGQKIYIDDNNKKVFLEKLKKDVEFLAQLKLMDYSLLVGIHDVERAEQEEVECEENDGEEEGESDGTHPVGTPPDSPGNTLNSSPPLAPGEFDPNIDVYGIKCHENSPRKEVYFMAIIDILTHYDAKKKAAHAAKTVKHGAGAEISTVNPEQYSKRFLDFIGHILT
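Human PI5P4Kalpha with substrate in 0.038 M HEPES pH 7.4, 0.28 mM EGTA, 0.1% CHAPS, 5% DMSO; reaction started with 5 microM ATP (final), 60 min at room temperature. ADP formed read by ADP-Glo luminescence.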
JMJD2A Tudor: blocks the human JMJD2A Tudor domain | O75164 | AlphaScreen JMJD2A-Tudor / H3K4me3 peptide binding | Potency, µM (series often up to 114 µM), inactives show at the top dose activity change, negative = inhibition, actives largely listed as inhibitors | hit rate 4.4% among 390,000; note: potency is the fitted concentration of half-maximal effect; % is set by controls: 0 for no effect and ±100 for the full control effect; nearly all actives have a fitted effect of over 50% in size
BAZ2B block: blocks human BAZ2B. Potency, µM (titrated, usually from 114 µM), for inactives: at the highest dose activity change, negative = inhibition, actives largely listed as inhibitors. hit rate 4.4% among 360,000. AlphaScreen BAZ2B-H3K14Ac peptide displacement. AID 504333. Q9UIF8; note: potency is the fitted concentration of half-maximal effect; % is set by controls: 0 for no effect and ±100 for the full control effect; nearly all actives have a fitted effect of over 60% in size
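AlphaScreen luminescence quantifies BAZ2B engagement of H3K14Ac peptide; the protein and biotinylated peptide are both at 50 nM final, buffer PBS pH 7.4 with 0.01% Tween-20, all steps at room temperature.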
G9a inh: inhibitors of human histone lysine methyltransferase G9a. Q96KQ7. G9a H3K9 monomethylation, AlphaScreen, 2 h. Potency, µM (titrated, usually from 102 µM), inactives show at the highest dose activity, negative = inhibition, most hits filed as inhibitors. hit rate 8.8% among 350,000; note: potency is the fitted concentration of half-maximal effect; % is set by controls: 0 for no effect and ±100 for the full control effect; nearly all actives have a fitted effect of over 75% in size
Target sequence (Q96KQ7 913-1193 limits assumed): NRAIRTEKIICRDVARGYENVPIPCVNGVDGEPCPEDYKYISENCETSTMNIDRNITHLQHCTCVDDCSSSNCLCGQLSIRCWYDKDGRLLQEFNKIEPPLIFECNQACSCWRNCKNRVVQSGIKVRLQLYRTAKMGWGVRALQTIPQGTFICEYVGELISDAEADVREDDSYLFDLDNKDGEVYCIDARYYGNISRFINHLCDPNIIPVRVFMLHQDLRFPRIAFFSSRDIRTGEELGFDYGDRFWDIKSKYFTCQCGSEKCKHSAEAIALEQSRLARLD
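AlphaScreen detection with an anti-monomethyl H3K9 antibody quantified product after a 2 h room-temperature reaction containing 500 nM biotinylated H3K9 peptide, 20 µM SAM and 20 nM enzyme, which had been preincubated 15 min with compound.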
L3MBTL1 block: L3MBTL1 (human) inhibition. AlphaScreen L3MBTL1–H3K9me1 peptide binding. Q9Y468. Potency, µM (titrated, usually from 57.1 µM), for the others: at the highest dose activity, negative = inhibition, most hits filed as inhibitors. AID 485360. hit rate 0.66% among 230,000; note: potency is the fitted concentration of half-maximal effect; % is set by controls: 0 for no effect and ±100 for the full control effect; nearly all actives have a fitted effect of over 60% in size
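AlphaScreen proximity signal between nickel-chelate acceptor and streptavidin donor beads (final 10 ug/mL) reports binding of 50 nM L3MBTL1 to 75 nM biotin-H3 K9me1 peptide; complex incubated with compounds 30 min at room temperature; cefsulodin titration as control.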
The depositor's hits bear a star; [ ] = dose if it differs, or a comment. Unless noted, calls come from the whole dose curve; as a rule, active = well fitted inhibition curve with a large enough effect; inconclusive = small, poorly fitted or top-dose-only effect; inactive = no such curve, though single readings can be large or run the other way.

What do the screens show for `CCOC(=O)c1c(S(=O)(=O)N2CCN(c3cc(Cl)ccc3C)CC2)c(C)n(C)c1C`?
HP1b binding inh: -5%; JMJD2A Tudor: inconclusive; BAZ2B block: -5%[57.1 µM]; G9a inh: -34%[59 µM]

Results for Cc1cc(C(=O)N2CCN(C/C=C/c3ccccc3)CC2)no1 ?
HP1b binding inh: 23%; JMJD2A Tudor: -1%; BAZ2B block: -4%; G9a inh: 50µM*; L3MBTL1 block: 1%

Results for O=C(NC(=S)Nc1cccc2c(O)cccc12)c1ccccc1[N+](=O)[O-] ?
HP1b binding inh: 24%; PI5P4Ka inh: -19; JMJD2A Tudor: -12%; BAZ2B block: -25%; G9a inh: inconclusive

Results for N#Cc1c(N2CCOCC2)nc(-c2ccco2)c2c1CCCC2 ?
HP1b binding inh: 59%; PI5P4Ka inh: -29; JMJD2A Tudor: 19%; BAZ2B block: 21%; G9a inh: 22µM*; L3MBTL1 block: 29%

What do the screens show for `CN(c1ccccc1)S(=O)(=O)c1ccc(Cl)c(C(=O)Nc2nn[nH]n2)c1`?
HP1b binding inh: 25%; PI5P4Ka inh: -4; JMJD2A Tudor: -18%; BAZ2B block: inconclusive; G9a inh: 28µM*; L3MBTL1 block: -1%

How did CCS(=O)(=O)c1nc2ccccc2n1CC(=O)Nc1ccccc1C(=O)OC do in these assays?
HP1b binding inh: 20%; JMJD2A Tudor: -12%; BAZ2B block: -7%; G9a inh: -2%[59 µM]

How did CC(C)(C)c1ccc(C(=O)CC(Sc2ccc(Cl)cc2)C(=O)O)cc1 (stereo not given) do in these assays?
HP1b binding inh: 56%; PI5P4Ka inh: 15; JMJD2A Tudor: 9%; BAZ2B block: -3%; G9a inh: 45µM*; L3MBTL1 block: -6%

Results for COc1cccc(C2CC(c3ccc(Br)cc3)=NN2C(=O)c2ccncc2)c1OC (stereo not given) ?
HP1b binding inh: -3%; PI5P4Ka inh: -4; JMJD2A Tudor: inconclusive; BAZ2B block: 32µM*; G9a inh: 36%[59 µM]

How did Cc1cc(N2C(=O)C(O)=C(C(=O)c3cc4ccccc4o3)C2c2ccc(Br)cc2)no1 (stereo not given) do in these assays?
HP1b binding inh: -3%; PI5P4Ka inh: -67*; JMJD2A Tudor: inconclusive; BAZ2B block: inconclusive; G9a inh: 1.6µM*

How did CCCN(C(=O)Cn1cnc2sc(C)c(S(=O)(=O)N3CCN(c4ncccn4)CC3)c2c1=O)c1cccc(C)c1 do in these assays?
HP1b binding inh: 42%; JMJD2A Tudor: -6%; BAZ2B block: 1%; G9a inh: 0%[59 µM]

What do the screens show for `CC1(C)CC(=O)C2=C(C1)N1C(=C(C#N)C2c2ccccc2Cl)N=C(N)c2ccccc21` (stereo not given)?
HP1b binding inh: 27%; PI5P4Ka inh: -2; JMJD2A Tudor: inconclusive; BAZ2B block: inconclusive; G9a inh: -10%; L3MBTL1 block: -18%

Results for C=CCn1c(-c2ccco2)n[nH]c1=S ?
HP1b binding inh: 38%; PI5P4Ka inh: 1; JMJD2A Tudor: 10µM*; BAZ2B block: -5%; G9a inh: inconclusive; L3MBTL1 block: 4%

What do the screens show for `CN1CCc2c(sc(NC(=O)CS(=O)(=O)c3ccccc3)c2C(N)=O)C1`?
HP1b binding inh: 10%; PI5P4Ka inh: 4; JMJD2A Tudor: -21%; BAZ2B block: -11%; G9a inh: 50µM*; L3MBTL1 block: -18%

How did Cc1ccc(S(=O)(=O)Cc2ccc(C(=O)NCCc3ccc(Cl)cc3)o2)cc1 do in these assays?
HP1b binding inh: 26%; JMJD2A Tudor: -16%; G9a inh: 2%[59 µM]

Results for O=c1cc(O)c2ccc(O)cc2o1 ?
HP1b binding inh: 21%; PI5P4Ka inh: -50*; JMJD2A Tudor: -7%; BAZ2B block: -6%; G9a inh: 18%[59 µM]; L3MBTL1 block: 9%

Results for COc1cc2c(cc1OC)C(O)=CC(=O)C2=O ?
PI5P4Ka inh: -54*

What do the screens show for `Cc1ccc(NC(=O)Cn2c(=O)c(C(F)(F)F)nc3ccccc32)c(C)c1`?
HP1b binding inh: 5%; JMJD2A Tudor: -8%; BAZ2B block: -11%; G9a inh: 7%[59 µM]

What do the screens show for `Cc1cccc(OCCCC(=O)Nc2ccc(S(=O)(=O)Nc3nccs3)cc2)c1C`?
HP1b binding inh: -20%; PI5P4Ka inh: -7; JMJD2A Tudor: inconclusive; BAZ2B block: inconclusive; G9a inh: 45µM*

How did CN1CCC(NC(=S)Nc2cccc([N+](=O)[O-])c2)CC1 do in these assays?
HP1b binding inh: 6%; PI5P4Ka inh: -17; JMJD2A Tudor: -13%; BAZ2B block: -20%; G9a inh: 45µM*; L3MBTL1 block: 1%

Results for O=C(COC(=O)c1cccs1)NCc1ccco1 ?
HP1b binding inh: 50µM*; PI5P4Ka inh: inconclusive; JMJD2A Tudor: 35µM*; BAZ2B block: 50µM*; G9a inh: inconclusive; L3MBTL1 block: inconclusive

What do the screens show for `CC(C)(C)n1cn[nH]c1=S`?
HP1b binding inh: 8%; PI5P4Ka inh: -4; JMJD2A Tudor: -31%; BAZ2B block: -20%; G9a inh: 25µM*

Results for CCCn1c(=O)c2ccccc2n2c(SCC(=O)c3ccccc3)nnc12 ?
HP1b binding inh: 11%; JMJD2A Tudor: 25µM*; BAZ2B block: -28%; G9a inh: inconclusive

Results for CN1C(=O)NC(c2ccccc2)C2=C1CN(c1cccc(C(F)(F)F)c1)C2=O (stereo not given) ?
HP1b binding inh: 33%; PI5P4Ka inh: 5; JMJD2A Tudor: -20%[57.1 µM]; BAZ2B block: -3%; G9a inh: 50µM*; L3MBTL1 block: 11%

What do the screens show for `S=c1nc(C2CCCCC2)[nH][nH]1`?
HP1b binding inh: -46%; JMJD2A Tudor: 5µM*; BAZ2B block: 1%; G9a inh: inconclusive; L3MBTL1 block: -2%

How did COc1ccc(C(=O)NCC(c2ccc3c(c2)OCO3)N2CCN(C)CC2)cc1 (stereo not given) do in these assays?
HP1b binding inh: 29%[57 µM]; JMJD2A Tudor: 2%; BAZ2B block: 1%; G9a inh: -4%[59 µM]

Results for O=C1CC(c2nc3ccccc3n2Cc2c(F)cccc2Cl)CN1c1cccc(C(F)(F)F)c1 (stereo not given) ?
HP1b binding inh: 23%; JMJD2A Tudor: -5%; BAZ2B block: -15%; G9a inh: -1%[59 µM]
